# Experimental data taken from PubChem BioAssay.
# Calls of active or inactive are those of the source. Unless noted, how the calls were made is not given here.
# How the values were obtained:
# [1] = anti-His antibody binders, primary screen, artefact control for SMM control protein annotation, biochemical, small-molecule microarray, 635 nm fluorescence (AID 1128); settings: anti-His Alexa647 antibody binding, higher = more signal;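 further: score merges feature fluorescence with signal-to-noise for each printed compound spot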
# [2] = system: Human papillomavirus type 1a E7 protein (residues 1-88); assay: HPV1a E7 small-molecule binders, primary screen, biochemical, small-molecule microarray, residues 1-88, 635 nm (AID 1129); settings: small-molecule microarray binding, fluorescence 635 nm; higher = more signal
# [3] = target: Focal adhesion kinase 1 (Homo sapiens) (UniProt Q05397); assay: small-molecule microarray binders of FAK, primary screen, biochemical, 635/667 nm fluorescence, BSA, DTT (AID 1130); settings: PTK2 binding, 635 nm fluorescence, higher = more signal;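 further: composite of spot emission at 667 nm and signal to noise over triplicate slides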
# [4] = system: Fibrinogen (Alexa647-labelled); assay: fibrinogen binders on compound microarrays, profiling panel, artefact control for SMM control-protein annotation, biochemical, small-molecule microarray, 635/667 nm fluorescence (AID 1131); settings: fibrinogen-A647 binding fluorescence, higher = more signal;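 further: z-score merges 667 nm fluorescence with per-spot signal-to-noise over triplicate slides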
# [5] = target: Follistatin (Homo sapiens) (UniProt P19883); assay: follistatin binders on small-molecule microarrays, primary screen, biochemical, small-molecule microarray, 635/667 nm fluorescence (AID 1132); settings: FST binding, 635 nm fluorescence, higher = more signal
# [6] = target: Fibroblast growth factor 2 (Homo sapiens) (UniProt P09038); assay: FGF2 binders on small-molecule microarrays, primary screen, biochemical, small-molecule microarray, 635/667 nm fluorescence (AID 1133); settings: small-molecule microarray binding, FGF2, fluorescence 635/667; higher = more signal
# [7] = mitochondrial membrane potential change in A549 cells, profiling panel, cell-based, JC-1 fluorescence, basal, 24 h, 100 nL (AID 1138); settings: higher = more signal;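 further: A549 lung adenocarcinoma cells under basal conditions with no added stimulus; test concentration not given here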
# Lefty1 = Lefty1 binders on small-molecule microarrays, primary screen, biochemical, small-molecule microarray, 635/667 nm fluorescence (AID 1139); settings: small-molecule microarray binding, fluorescence 635/667; higher = more signal
# [8] = system: wheat germ agglutinin (Triticum aestivum), Alexa647-labelled; assay: wheat germ agglutinin binders on compound microarrays, profiling panel, artefact control for SMM control-protein annotation, biochemical, small-molecule microarray, 635/667 nm fluorescence (AID 1140); settings: WGA-A647 binding, 635 nm fluorescence, higher = more signal;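 further: score merges 667 nm feature emission with signal to noise over triplicate slides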
# [9] = target: Luciferin 4-monooxygenase (Photinus pyralis) (UniProt P08659); assay: firefly luciferase enzyme inhibitors, primary screen, biochemical, luminescence, purified enzyme, 2006 set (AID 1141); settings: SteadyGlo luminescence, 30 min, higher = more signal, called active from +8 up or from −8 down;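 further: cell-free assay with purified firefly luciferase at 100 ng per well in PBS; test concentration not given here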
# [10] = system: Wnt5a (protein binding on small-molecule microarray); assay: Wnt5a binders on small-molecule microarray, primary screen, biophysical, 635/667 nm fluorescence (AID 1142); settings: 635 nm fluorescence, higher = more signal;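 further: fluorescence read at 667 nm with signal to noise per printed feature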
# [11] = cell viability in Huh7 cells, primary screen, cytotoxicity control for HCV replication inhibitor project, CellTiter-Glo luminescence, basal, 48 h (AID 1143); settings: Huh7 HCV replicon, higher = more signal, called active from +8 up or from −8 down;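 further: Huh7 hepatoma cells carrying a hepatitis C replication reporter with no stimulus; test concentration not given here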
# [12] = P. aeruginosa biofilm formation inhibitors, primary screen, PAO1 strain, BacTiter-Glo luminescence, LB-PBS (AID 1144); settings: 12 h, higher = more signal
# [13] = CREB reporter modulators without forskolin, primary screen, cell-based, PC12, CRE-LacZ reporter, unstimulated (AID 1145); settings: no forskolin, luminescence, 4.5 h, higher = more signal, called active from +8 up or from −8 down
# [14] = CREB reporter modulators under forskolin, primary screen, cell-based, PC12, CRE-LacZ reporter, forskolin-stimulated (AID 1146); settings: luminescence, 4.5 h, higher = more signal, called active from +8 up or from −8 down;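 further: PC12 cells with 6xCRE LacZ reporter stimulated by forskolin 10 µM; beta-galactosidase reporter signal reflecting CREB driven transcription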
# [15] = target: Streptavidin (Streptomyces avidinii) (UniProt P22629); assay: streptavidin binders on small-molecule microarray, primary screen, artefact control for SMM compound annotation, biophysical, 635/667 nm fluorescence (AID 1147); settings: streptavidin binding, higher = more signal;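 further: signal reflects streptavidin binding to arrayed compounds as a control protein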
# [16] = small-molecule binders of probe aInhba, primary screen, biochemical, small-molecule microarray, 635/667 nm fluorescence (AID 1148); settings: higher = more signal;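 further: score merges 667nm spot fluorescence with signal-to-noise for antibody binding to printed compounds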
# Torsin-1A (Homo sapiens) [17] = target: Torsin-1A (Homo sapiens) (UniProt O14656); assay: torsin A binders from cell lysate, primary screen, small-molecule microarray, wild-type, 635/667 nm (AID 1149); settings: COS7 hTOR1A-WT lysate, 635 nm fluorescence, higher = more signal
# Torsin-1A (Homo sapiens) [18] = target: Torsin-1A (Homo sapiens) (UniProt O14656); assay: small-molecule binders of mutant TOR1A in lysate, primary screen, cell lysate, small-molecule microarray, COS7 lysate, 635/667 nm fluorescence (AID 1150); settings: COS7 hTOR1A mutant lysate, 635 nm fluorescence, higher = more signal;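 further: score pools 667 nm emission and signal to noise measuring lysate protein binding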
# [19] = system: Sonic hedgehog protein (Shh); assay: small-molecule binders of Shh protein, primary screen, biochemical, small-molecule microarray, 635/667 nm fluorescence (AID 1151); settings: small-molecule microarray binding, 635 nm fluorescence; higher = more signal;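 further: Shh protein binding to compounds spotted on small-molecule microarray slides; score combines spot fluorescence intensity with signal-to-noise across triplicate slides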
# Sequence of Streptavidin (Streptomyces avidinii) (P22629 whole entry, looked up): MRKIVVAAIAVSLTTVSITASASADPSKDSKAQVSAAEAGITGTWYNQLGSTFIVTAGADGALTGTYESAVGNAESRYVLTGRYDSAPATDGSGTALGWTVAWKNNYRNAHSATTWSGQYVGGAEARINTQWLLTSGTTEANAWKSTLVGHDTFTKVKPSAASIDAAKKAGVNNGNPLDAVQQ
# Sequence of Follistatin (Homo sapiens) (P19883 whole entry, looked up): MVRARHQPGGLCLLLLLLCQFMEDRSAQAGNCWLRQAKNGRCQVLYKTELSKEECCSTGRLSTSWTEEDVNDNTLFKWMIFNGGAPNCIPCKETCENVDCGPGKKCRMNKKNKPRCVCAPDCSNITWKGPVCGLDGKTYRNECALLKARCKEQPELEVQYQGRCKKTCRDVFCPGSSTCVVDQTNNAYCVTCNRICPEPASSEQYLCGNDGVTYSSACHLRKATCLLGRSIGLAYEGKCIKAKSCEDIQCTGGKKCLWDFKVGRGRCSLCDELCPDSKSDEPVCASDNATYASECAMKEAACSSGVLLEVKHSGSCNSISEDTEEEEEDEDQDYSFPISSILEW
# Sequence of Fibroblast growth factor 2 (Homo sapiens) (P09038 whole entry, looked up): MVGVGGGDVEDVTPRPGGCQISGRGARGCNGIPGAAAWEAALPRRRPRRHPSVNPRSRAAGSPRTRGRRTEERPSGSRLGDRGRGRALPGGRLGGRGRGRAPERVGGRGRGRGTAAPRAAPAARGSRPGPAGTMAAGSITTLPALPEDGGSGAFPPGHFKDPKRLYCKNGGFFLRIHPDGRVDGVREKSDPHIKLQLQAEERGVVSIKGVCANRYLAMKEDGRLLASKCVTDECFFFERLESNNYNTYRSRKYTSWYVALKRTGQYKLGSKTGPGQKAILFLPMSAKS
# Sequence of Focal adhesion kinase 1 (Homo sapiens) (Q05397 whole entry, looked up): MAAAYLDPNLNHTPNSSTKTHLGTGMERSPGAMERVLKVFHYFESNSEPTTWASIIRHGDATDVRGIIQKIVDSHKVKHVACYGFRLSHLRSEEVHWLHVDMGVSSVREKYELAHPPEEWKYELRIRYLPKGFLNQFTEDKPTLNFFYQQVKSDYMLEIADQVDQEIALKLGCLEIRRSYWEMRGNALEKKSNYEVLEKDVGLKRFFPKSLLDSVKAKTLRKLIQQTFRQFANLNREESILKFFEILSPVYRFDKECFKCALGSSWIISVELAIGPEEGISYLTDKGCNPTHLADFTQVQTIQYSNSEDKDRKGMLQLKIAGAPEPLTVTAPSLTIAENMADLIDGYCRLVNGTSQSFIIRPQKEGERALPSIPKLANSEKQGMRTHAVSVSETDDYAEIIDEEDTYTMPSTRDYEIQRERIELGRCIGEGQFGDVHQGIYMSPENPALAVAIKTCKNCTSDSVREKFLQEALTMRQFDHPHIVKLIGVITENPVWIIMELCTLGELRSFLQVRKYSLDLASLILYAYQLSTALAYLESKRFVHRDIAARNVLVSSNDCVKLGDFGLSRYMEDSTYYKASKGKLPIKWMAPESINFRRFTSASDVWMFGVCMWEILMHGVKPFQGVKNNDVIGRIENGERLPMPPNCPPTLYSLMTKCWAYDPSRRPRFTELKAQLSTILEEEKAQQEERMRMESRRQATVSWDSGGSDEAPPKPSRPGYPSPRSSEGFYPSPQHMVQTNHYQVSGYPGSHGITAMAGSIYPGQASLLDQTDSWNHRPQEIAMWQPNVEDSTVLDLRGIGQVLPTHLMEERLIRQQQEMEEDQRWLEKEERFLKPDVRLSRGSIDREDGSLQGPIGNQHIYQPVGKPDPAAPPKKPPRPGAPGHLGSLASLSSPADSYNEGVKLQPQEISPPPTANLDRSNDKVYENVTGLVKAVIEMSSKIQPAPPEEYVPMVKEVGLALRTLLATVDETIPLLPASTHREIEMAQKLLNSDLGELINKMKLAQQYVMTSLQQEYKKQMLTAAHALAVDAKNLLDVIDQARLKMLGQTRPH
# Sequence of Luciferin 4-monooxygenase (Photinus pyralis) (P08659 whole entry, looked up): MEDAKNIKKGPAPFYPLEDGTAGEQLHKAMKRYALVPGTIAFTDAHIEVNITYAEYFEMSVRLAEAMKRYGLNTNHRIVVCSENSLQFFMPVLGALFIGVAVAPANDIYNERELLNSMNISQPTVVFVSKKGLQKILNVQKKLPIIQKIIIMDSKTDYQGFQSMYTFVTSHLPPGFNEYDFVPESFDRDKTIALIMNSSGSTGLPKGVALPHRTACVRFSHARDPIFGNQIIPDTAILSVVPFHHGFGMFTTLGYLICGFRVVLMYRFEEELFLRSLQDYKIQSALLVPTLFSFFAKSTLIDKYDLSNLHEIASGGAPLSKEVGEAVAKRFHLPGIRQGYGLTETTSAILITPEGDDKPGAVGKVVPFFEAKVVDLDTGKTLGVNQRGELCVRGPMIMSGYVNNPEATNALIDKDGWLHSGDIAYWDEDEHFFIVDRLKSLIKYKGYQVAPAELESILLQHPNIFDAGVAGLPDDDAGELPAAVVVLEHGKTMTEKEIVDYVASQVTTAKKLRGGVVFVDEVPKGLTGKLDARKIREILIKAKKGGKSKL
# Sequence of Torsin-1A (Homo sapiens) (O14656 whole entry, looked up): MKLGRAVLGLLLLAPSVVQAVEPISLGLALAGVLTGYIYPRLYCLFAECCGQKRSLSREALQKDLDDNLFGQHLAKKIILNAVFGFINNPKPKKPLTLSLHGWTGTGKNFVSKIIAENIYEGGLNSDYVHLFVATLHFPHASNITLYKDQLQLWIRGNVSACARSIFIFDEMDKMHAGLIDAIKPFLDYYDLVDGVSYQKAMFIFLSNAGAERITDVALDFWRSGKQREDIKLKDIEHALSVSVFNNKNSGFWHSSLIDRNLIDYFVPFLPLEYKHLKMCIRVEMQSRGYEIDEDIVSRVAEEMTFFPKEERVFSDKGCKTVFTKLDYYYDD
Compound,composite z-score [1],composite z-score [2],composite z-score [3],composite z-score [4],composite z-score [5],composite z-score [6],z-score [7],composite z-score (Lefty1),composite z-score [8],z-score [9],composite z-score [10],z-score [11],z-score [12],z-score [13],z-score [14],composite z-score [15],composite z-score [16],composite z-score (Torsin-1A (Homo sapiens) [17]),composite z-score (Torsin-1A (Homo sapiens) [18]),composite z-score [19]
O=C1C2C=CC(C(O)c3cccs3)N(Nc3ccccc3)C2C(=O)N1c1ccccc1 (stereo not given),-0.0476,-0.741,0.948,0.183,0.761,-0.473,-0.4,-0.289,0.253,-0.802 (inactive),0.114,-2.55 (inactive),-0.991 (inactive),-0.136 (inactive),0.592 (inactive),0.195,-0.0604,-0.372,-0.629,0.0003
COc1ccc(NC(=O)O[C@H]2[C@H](OC(=O)Nc3ccc4c(c3)OCO4)[C@H](OC(=O)Nc3ccc4c(c3)OCO4)[C@@H](OC)O[C@@H]2CO)cc1,1.45,1.25,0.216,0.362,1.29,0.319,0.0258,0.293,0.8,-6.52 (inactive),0.0873,-2.42 (inactive),0.883 (inactive),0.456 (inactive),-0.92 (inactive),-0.0821,-0.0131,0.207,1.91,0.725
NCCCC[C@@H]1NC(=O)[C@H]2C[C@@H](C(=O)O)[C@@H](c3cccc(OCCO)c3)N2C1=O,3,1.26,0.188,0.577,1.41,1.69,-1.44,1.64,1.44,-1.08 (inactive),0.424,0.0458 (inactive),-0.0686 (inactive),-0.943 (inactive),0.963 (inactive),1.99,0.15,1.18,1.7,1.85
C=CC(CO)NC(=O)OCC1c2ccccc2-c2ccccc21 (stereo not given),0.311,0.421,0.476,0.578,0.763,0.415,0.02,0.618,-0.105,-0.409 (inactive),0.237,0.0812 (inactive),0.219 (inactive),1.03 (inactive),0.584 (inactive),0.0333,-0.183,0.743,0.724,0.775
N#Cc1ccc(C(O)C2C=CC3C(=O)NC(=O)C3N2Nc2ccccn2)cc1 (stereo not given),0.782,0.615,-0.205,0.861,0.286,-0.126,1.36,-0.157,0.144,-1.25 (inactive),-0.0926,-0.0103 (inactive),-1.11 (inactive),0.243 (inactive),-0.345 (inactive),0.126,-0.0427,0.166,0.241,-0.301
O=C1O[C@H](c2ccccc2)[C@H](c2ccccc2)N2[C@H]1[C@@H](C(=O)N1CCN(c3ncccn3)CC1)[C@]1(C(=O)Nc3ccccc31)[C@H]2c1ccc(O)cc1,2.34,1.07,0.759,0.635,0.889,0.451,0.028,-0.116,0.185,-1.3 (inactive),0.186,-2.48 (inactive),-0.151 (inactive),0.299 (inactive),-0.682 (inactive),-0.0699,0.0018,0.103,0.799,0.0388
CCCCN1CC=CC23O[C@@H]4C=CCOC(=O)[C@@H]4[C@H]2C(=O)N(CCO)[C@@H]3C1=O (stereo not given in full),-0.211,-0.629,-0.681,-0.717,-1.06,-1.39,0.0309,-1.45,-1.29,0.0308 (inactive),-0.477,-0.238 (inactive),1.1 (inactive),0.0605 (inactive),0.113 (inactive),-0.94,0.059,0.0805,-0.243,-0.858
CC(c1ccccc1)C(O)C1C=CC2C(=O)N(c3ccccc3)C(=O)C2N1Nc1ccc(C#N)cc1 (stereo not given),2.19,1.22,0.648,0.993,1.12,0.329,1.03,1.12,0.772,-0.424 (inactive),0.644,-0.661 (inactive),-1.26 (inactive),-0.136 (inactive),0.721 (inactive),0.17,0.179,0.618,0.739,1.18
COCCOC(=O)N1C(=O)[C@@]2(c3cc(C#Cc4ccc(OC)cc4)ccc31)[C@H](C(=O)N1CCCCCCC1)[C@H]1C(=O)O[C@H](c3ccccc3)[C@H](c3ccccc3)N1[C@@H]2c1ccccc1OCCO,0.32,1.21,0.628,0.495,1.49,1.54,-0.864,1.62,0.614,0.197 (inactive),1.15,-0.751 (inactive),-1.4 (inactive),-1.42 (inactive),0.323 (inactive),1.53,1.59,1.43,1.18,1.9
COc1ccc(C#Cc2ccc3c(c2)[C@]2(C(=O)N3)[C@H](C(=O)Nc3nc4ccccc4s3)[C@H]3C(=O)O[C@H](c4ccccc4)[C@H](c4ccccc4)N3[C@@H]2c2ccc(OCCO)cc2)cc1,1.11,0.98,0.266,0.731,1.38,0.83,-2.33,0.949,1.29,-3.53 (inactive),0.505,-0.974 (inactive),-0.953 (inactive),-1.43 (inactive),-0.545 (inactive),1.57,0.153,0.504,0.887,1.06
